According to PubChem BioAssay AID1159580 (chemical genetic matrix, 2015):
“And” between values parts separate entries of the source, which are not always exact repeats. Identical values can stand only once. Among all 5,500 compounds or so, about 2,000 (36%) were called active. About 18% were inconclusive and are not listed. This is one part of the list. Values without a mark were called inactive. Cut-off read from the data, not from the text of the source: active = normalized growth mostly below about 0.91 (no sharp cut-off); inconclusive = no clear call, values can overlap the other calls; inactive = mostly above about 0.92.

Experiment: chemical genetic growth profiling, strain panel (AID 1159580);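 note: tested at 20 µM; growth read once vehicle control cultures reached saturation at 30 °C; 1 = growth at the plate median or of vehicle wells; lower values mean less growth of the strain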
Details: S. cerevisiae deletion strains, growth OD

COc1ccc2c(c1)OCC(Cc1ccc(OC)c(O)c1)C2=O (configuration not stated)
normalized growth (locus YAL013W, strain DEP1, active compounds read low): 0.955 | normalized growth (locus YAL021C, strain ccr4, active compounds read low): 0.993 | normalized growth (locus YAL026C, strain drs2, active compounds read low): 0.965 | normalized growth (locus YAL030W, strain snc1, active compounds read low): 0.953 | normalized growth (locus YBL061C, strain skt5, active compounds read low): 0.961 | normalized growth (locus YBR009C, strain hhf1, active compounds read low): 0.903 (active) | normalized growth (locus YBR021W, strain FUR4, active compounds read low): 0.873 | normalized growth (locus YBR023C, strain chs3, active compounds read low): 0.929 | normalized growth (locus YBR171W, strain sec66, active compounds read low): 0.937 | normalized growth (locus YBR229C, strain ROT2, active compounds read low): 0.98 | normalized growth (locus YBR231C, strain swc5, active compounds read low): 0.968 | normalized growth (locus YBR279W, strain paf1, active compounds read low): 0.979 | normalized growth (locus YCL011C, strain gbp2, active compounds read low): 0.922 | normalized growth (locus YCL016C, strain dcc1, active compounds read low): 0.939 | normalized growth (locus YCL029C, strain bik1, active compounds read low): 0.952 | normalized growth (locus YCL061C, strain MRC1, active compounds read low): 0.933 | normalized growth (locus YCL069W, strain vba3, active compounds read low): 0.956 | normalized growth (locus YCR088W, strain abp1, active compounds read low): 0.963 | normalized growth (locus YDL005C, strain med2, active compounds read low): 0.959 | normalized growth (locus YDL035C, strain GPR1, active compounds read low): 0.972 | normalized growth (locus YDL040C, strain nat1, active compounds read low): 0.967 | normalized growth (locus YDL074C, strain BRE1, active compounds read low): 0.937 | normalized growth (locus YDL101C, strain DUN1, active compounds read low): 0.942 | normalized growth (locus YDL185W, strain tfp1, active compounds read low): 0.961 | normalized growth (locus YDL192W, strain arf1, active compounds read low): 0.958 | normalized growth (locus YDR001C, strain nth1, active compounds read low): 0.959 | normalized growth (locus YDR069C, strain doa4, active compounds read low): 1.01 | normalized growth (locus YDR101C, strain arx1, active compounds read low): 0.972 | normalized growth (locus YDR137W, strain rgp1, active compounds read low): 0.974 | normalized growth (locus YDR159W, strain sac3, active compounds read low): 0.867 | normalized growth (locus YDR162C, strain NBP2, active compounds read low): 0.982 | normalized growth (locus YDR195W, strain ref2): 1.23 [resistant] (active) | normalized growth (locus YDR297W, strain sur2, active compounds read low): 0.963 | normalized growth (locus YDR318W, strain mcm21, active compounds read low): 0.93 | normalized growth (locus YDR334W, strain swr1, active compounds read low): 0.977 | normalized growth (locus YDR335W, strain msn5, active compounds read low): 0.973 | normalized growth (locus YDR388W, active compounds read low): 0.967 | normalized growth (locus YDR392W, strain spt3, active compounds read low): 0.449 (active) | normalized growth (locus YDR502C, strain sam2, active compounds read low): 0.909 (active) | normalized growth (locus YEL003W, strain gim4, active compounds read low): 0.933 | normalized growth (locus YEL037C, strain rad23, active compounds read low): 0.964 | normalized growth (locus YEL061C, strain CIN8 (second series), active compounds read low): 0.968 | normalized growth (locus YEL061C, strain CIN8, active compounds read low): 0.978 | normalized growth (locus YER015W, strain faa2, active compounds read low): 0.961 | normalized growth (locus YER016W, strain bim1, active compounds read low): 0.965 | normalized growth (locus YER110C, active compounds read low): 0.931 | normalized growth (locus YER111C, strain swi4, active compounds read low): 0.962 | normalized growth (locus YER155C, strain BEM2 (second series), active compounds read low): 0.757 (active) | normalized growth (locus YER155C, strain BEM2, active compounds read low): 0.963 | normalized growth (locus YER167W, strain BCK2, active compounds read low): 0.981 | normalized growth (locus YFR010W, strain ubp6, active compounds read low): 0.989 | normalized growth (locus YGL078C, strain dbp3, active compounds read low): 0.92 (active) | normalized growth (locus YGL086W, strain mad1, active compounds read low): 0.934 | normalized growth (locus YGL167C, strain pmr1, active compounds read low): 0.939 | normalized growth (locus YGL173C, strain kem1, active compounds read low): 0.924 | normalized growth (locus YGL227W, strain vid30, active compounds read low): 0.964 | normalized growth (locus YGL240W, strain doc1, active compounds read low): 0.821 (active) | normalized growth (locus YGL248W, strain PDE1, active compounds read low): 0.9 | normalized growth (locus YGL253W, strain hxk2, active compounds read low): 0.91 (active) | normalized growth (locus YGR078C, strain PAC10, active compounds read low): 0.914 | normalized growth (locus YGR135W, strain pre9, active compounds read low): 0.868 (active) | normalized growth (locus YGR252W, strain gcn5, active compounds read low): 0.78 | normalized growth (locus YHR013C, strain ard1, active compounds read low): 0.956 | normalized growth (locus YHR027C, strain rpn1, active compounds read low): 0.944 | normalized growth (locus YHR030C, strain SLT2, active compounds read low): 0.978 | normalized growth (locus YHR079C, strain IRE1 (second series), active compounds read low): 0.964 | normalized growth (locus YHR079C, strain IRE1, active compounds read low): 0.983 | normalized growth (locus YHR094C, strain hxt1, active compounds read low): 0.969 | normalized growth (locus YHR129C, strain ARP1, active compounds read low): 0.966 | normalized growth (locus YHR142W, strain chs7, active compounds read low): 0.872 (active) | normalized growth (locus YHR200W, strain rpn10, active compounds read low): 0.975 | normalized growth (locus YIL066C, strain RNR3, active compounds read low): 0.975 | normalized growth (locus YIL073C, strain SPO22, active compounds read low): 0.881 | normalized growth (locus YIL125W, strain kgd1, active compounds read low): 0.969 | normalized growth (locus YIR030C, strain dcg1, active compounds read low): 0.942 | normalized growth (locus YJL092W, strain hpr5, active compounds read low): 0.968 | normalized growth (locus YJL095W, strain BCK1 (second series), active compounds read low): 0.94 | normalized growth (locus YJL095W, strain BCK1, active compounds read low): 0.903 and 1 | normalized growth (locus YJL115W, strain asf1, active compounds read low): 0.969 | normalized growth (locus YJL129C, strain trk1, active compounds read low): 0.886 | normalized growth (locus YJL134W, strain LCB3, active compounds read low): 0.981 | normalized growth (locus YJL154C, strain vps35, active compounds read low): 0.964 | normalized growth (locus YJL164C, strain tpk1, active compounds read low): 0.933 | normalized growth (locus YJL166W, strain qcr8, active compounds read low): 0.844 (active) | normalized growth (locus YJL168C, strain set2, active compounds read low): 0.958 | normalized growth (locus YJL187C, strain SWE1 (second series), active compounds read low): 0.926 | normalized growth (locus YJL187C, strain SWE1, active compounds read low): 0.983
